Consider 34 molecules from PubChem BioAssay (NCATS).

Inconclusive results are not listed. A call without a number means that no potency is given here. Activity calls are given as the source filed them. Unless noted, calls follow the shape of the dose curve; as a rule, active = well fitted curve in the direction sought with a large enough effect; inconclusive = small, poorly fitted or top-dose-only effect, or another doubt; inactive = no such curve, though single readings can be large; an effect the other way counts as inactive or inconclusive.

Assay [1] deals with Vitamin D3 receptor (Homo sapiens) (UniProt P11473). In words: qHTS assay for small molecule antagonists of vitamin D receptor signaling (AID 588541; calls by dose curve;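 also: receptor activated by calcitriol during compound treatment; series mostly up to about 77 µM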). Summed up: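 VDR-UAS-bla HEK293T cells in 2% charcoal-stripped FBS were stimulated with 1-alpha,25-dihydroxyvitamin D3 (3 nM final) plus compound for 16 h at 37 C. The beta-lactamase CCF4 readout was normalized to 50 nM agonist and DMSO, and Hill fits gave IC50.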
Vitamin D3 receptor (Homo sapiens), sequence (P11473 whole entry, looked up): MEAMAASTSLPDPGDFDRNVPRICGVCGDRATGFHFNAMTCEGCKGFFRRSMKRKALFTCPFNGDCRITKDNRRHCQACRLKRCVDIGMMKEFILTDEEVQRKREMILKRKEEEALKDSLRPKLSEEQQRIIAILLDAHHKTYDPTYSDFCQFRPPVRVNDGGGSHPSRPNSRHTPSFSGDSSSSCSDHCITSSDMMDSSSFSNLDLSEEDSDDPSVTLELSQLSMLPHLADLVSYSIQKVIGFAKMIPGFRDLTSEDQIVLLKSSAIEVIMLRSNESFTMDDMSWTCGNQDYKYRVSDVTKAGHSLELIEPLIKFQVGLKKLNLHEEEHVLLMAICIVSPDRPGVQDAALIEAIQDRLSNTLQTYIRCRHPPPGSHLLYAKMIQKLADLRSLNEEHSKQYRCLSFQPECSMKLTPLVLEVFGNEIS

The target is the same in assay [2]. In words: qHTS assay for small molecule agonists of vitamin D receptor signaling (AID 588543; calls by dose curve). Summed up: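 qHTS in agonist mode: compound titrations stimulate a VDR-driven β-lactamase reporter in HEK293T cells over 16 h at 37 °C. Response normalized to 50 nM 1α,25-dihydroxyvitamin D3 = 100%, DMSO = 0%; Hill fitting gives EC50 and maximal response.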
The nature of assay [3]: qHTS assay for small molecule agonists of retinoid X receptor alpha signaling (AID 588544; calls by dose curve). The settings on record: HEK293T RXRa-UAS-bla, beta-lactamase reporter, 18 h; 530 nm emission.
Assay [4] has as its target Retinoic acid receptor RXR-alpha (Homo sapiens) (UniProt P19793). Described as above.
Assay [5] concerns the target Thyroid hormone receptor beta (Homo sapiens) (UniProt P10828). Put plainly: qHTS assay for small molecule agonists of thyroid hormone receptor beta signaling (AID 588545; calls by dose curve). Summed up: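 Compounds were tested as agonists in TR-UAS-bla-GripTite HEK 293 cells. After 18 hrs at 37 C, CCF4 substrate was added and fluorescence read after 2 hrs at room temperature.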
In general terms: Quantitative high-throughput screening tests each substance at several concentrations.

Assay [6] can be described thus: qHTS assay for small molecule antagonists of retinoid X receptor alpha signaling (AID 588546).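 Also: cells stimulated with 9-cis-retinoic acid as agonist.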 The settings on record: HEK293T RXRa-UAS-bla, beta-lactamase ratio, antagonist mode; measured here: W530 green channel, cytotoxicity proxy. Summed up: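 Beta-lactamase reporter inhibition, read as CCF4 fluorescence ratio (ex 405, em 460/530 nm) after 2 h at RT. HEK293T UAS-bla cells, 2500/well, were stimulated with 9-cis-RA at 500 or 100 nM final alongside test compound for 18 h at 37 C.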

Assay [7] has as its target Thyroid hormone receptor beta (Homo sapiens) (UniProt P10828). In words: qHTS assay for small molecule antagonists of thyroid hormone receptor beta signaling (AID 588547; active = well fitted inhibition curve with a large enough effect in the signal ratio, with a control signal flat, not every such curve was filed as active; the % refers to the signal ratio;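 also: cells stimulated with 0.4 nM T3 agonist during compound exposure; series mostly up to about 77 µM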). The note with it: TR-UAS-bla HEK293, beta-lactamase ratio, antagonist mode, 18 h. A digest of the protocol: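 TR-UAS-bla GripTite HEK293 cells in 2% charcoal/dextran FBS medium; compounds 0.59 nM to 92 uM with T3 at 0.4nM final, 18 h at 37 C. Beta-lactamase read by CCF4 fluorescence (460/530 nm); Hill fits gave IC50 and efficacy.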

Assay [8] concerns the target Voltage-gated inwardly rectifying potassium channel KCNH2 (Homo sapiens) (UniProt Q12809). In words: qHTS Assay for Small Molecule Inhibitors of the Human hERG Channel Activity (AID 588834).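 Also: lower thallium flux fluorescence means stronger hERG block; nearly all actives have a fitted effect of over 50% in size.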 Also: potency is read from the fitted curve at half-maximal effect. Summed up:
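Cells were infected with hERG-BacMam virus for 4 hrs at room temperature, grown overnight, then seeded at 2000/well. After dye loading and roughly 10 min compound treatment, thallium influx was triggered and fluorescence recorded.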

For assay [9], the target named is Luciferin 4-monooxygenase (Photinus pyralis) (UniProt P08659). In words: Biochemical firefly luciferase enzyme assay for NPC (AID 624030). Also: nearly all actives have a fitted effect of over 70% in size. Also: potency is read from the fitted curve at half-maximal effect. A digest of the protocol: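 Purified P. pyralis luciferase at 10 nM in 50 mM Tris Acetate (final), luminescence read within 5 minutes of enzyme addition to compounds. Activity normalised to PTC124 versus DMSO; concentration-response curves classed by r2, magnitude and activity.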
Luciferin 4-monooxygenase (Photinus pyralis), sequence (P08659 whole entry, looked up): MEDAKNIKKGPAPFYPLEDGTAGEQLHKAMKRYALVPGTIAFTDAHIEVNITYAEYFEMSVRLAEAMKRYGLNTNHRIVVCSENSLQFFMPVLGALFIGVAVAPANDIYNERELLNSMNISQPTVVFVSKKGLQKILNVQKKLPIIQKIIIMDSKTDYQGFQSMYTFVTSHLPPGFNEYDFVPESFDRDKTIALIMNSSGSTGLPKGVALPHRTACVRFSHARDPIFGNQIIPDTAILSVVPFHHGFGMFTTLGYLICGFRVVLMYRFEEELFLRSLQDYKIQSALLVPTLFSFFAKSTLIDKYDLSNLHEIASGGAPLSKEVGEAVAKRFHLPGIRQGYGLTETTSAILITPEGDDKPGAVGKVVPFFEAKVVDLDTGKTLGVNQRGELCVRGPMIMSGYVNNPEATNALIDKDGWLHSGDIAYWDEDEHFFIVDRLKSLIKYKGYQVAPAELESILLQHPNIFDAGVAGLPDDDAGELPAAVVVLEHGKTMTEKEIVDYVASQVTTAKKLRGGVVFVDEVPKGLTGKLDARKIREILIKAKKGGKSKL

Assay [10] is described as follows: S16 Schwann cell viability assay (CellTiter-Glo assay) (AID 624031). Also: series mostly up to about 58 µM; nearly all actives have a fitted effect of over 70% in size. A digest of the protocol: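 Untransfected S16 rat Schwann cells; compound 24 h, 37 °C/5% CO2; CellTiter-Glo ATP luminescence. % activity vs no-cell wells and DMSO controls (0%); concentration-effect curves classed by r2, response magnitude, activity.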
For orientation: ATP-based viability assays read luminescence as a measure of living cells.

The nature of assay [11]: S16 Schwann cell PMP22 intronic element firefly luciferase assay (AID 624032). Also: series mostly up to about 58 µM; nearly all actives have a fitted effect of over 30% in size. Summed up: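 Rat S16 Schwann cells stably carrying firefly luciferase driven by a PMP22 intronic element, in 10% FBS, treated 24 h at 37 C. ONE-Glo luminescence normalized to PTC124 control and DMSO (0%); curves classed by r2, magnitude and activity.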
Assay [12] can be described thus: S16 Schwann cell PMP22 intronic element beta-lactamase assay (AID 624044; calls by dose curve; also: nearly all actives have a fitted effect of over 15% in size). A digest of the protocol:
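Beta-lactamase reporter under a PMP22 intronic regulatory element in stable S16 rat Schwann cells; 24 h compound exposure. 460 nm blue signal normalized between DMSO (0%) and potassium clavulanate, with 535 nm FRET tracking viability; curves classed by r2 and response.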

Thyroid hormone receptor beta (Homo sapiens), sequence (P10828 whole entry, looked up): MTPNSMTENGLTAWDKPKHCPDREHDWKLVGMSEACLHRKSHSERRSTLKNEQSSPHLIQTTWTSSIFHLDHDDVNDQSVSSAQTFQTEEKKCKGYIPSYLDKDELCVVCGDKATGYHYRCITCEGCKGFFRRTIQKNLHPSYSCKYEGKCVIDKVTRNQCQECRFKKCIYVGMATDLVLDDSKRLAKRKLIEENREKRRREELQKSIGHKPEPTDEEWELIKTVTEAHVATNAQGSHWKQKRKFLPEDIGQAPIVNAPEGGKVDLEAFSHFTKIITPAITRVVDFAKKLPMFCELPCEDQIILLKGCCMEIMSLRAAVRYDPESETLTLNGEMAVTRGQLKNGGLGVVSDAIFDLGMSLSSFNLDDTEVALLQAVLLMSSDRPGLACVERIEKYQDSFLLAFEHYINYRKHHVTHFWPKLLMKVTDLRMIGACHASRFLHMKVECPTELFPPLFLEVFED
Voltage-gated inwardly rectifying potassium channel KCNH2 (Homo sapiens), sequence (Q12809 whole entry, looked up): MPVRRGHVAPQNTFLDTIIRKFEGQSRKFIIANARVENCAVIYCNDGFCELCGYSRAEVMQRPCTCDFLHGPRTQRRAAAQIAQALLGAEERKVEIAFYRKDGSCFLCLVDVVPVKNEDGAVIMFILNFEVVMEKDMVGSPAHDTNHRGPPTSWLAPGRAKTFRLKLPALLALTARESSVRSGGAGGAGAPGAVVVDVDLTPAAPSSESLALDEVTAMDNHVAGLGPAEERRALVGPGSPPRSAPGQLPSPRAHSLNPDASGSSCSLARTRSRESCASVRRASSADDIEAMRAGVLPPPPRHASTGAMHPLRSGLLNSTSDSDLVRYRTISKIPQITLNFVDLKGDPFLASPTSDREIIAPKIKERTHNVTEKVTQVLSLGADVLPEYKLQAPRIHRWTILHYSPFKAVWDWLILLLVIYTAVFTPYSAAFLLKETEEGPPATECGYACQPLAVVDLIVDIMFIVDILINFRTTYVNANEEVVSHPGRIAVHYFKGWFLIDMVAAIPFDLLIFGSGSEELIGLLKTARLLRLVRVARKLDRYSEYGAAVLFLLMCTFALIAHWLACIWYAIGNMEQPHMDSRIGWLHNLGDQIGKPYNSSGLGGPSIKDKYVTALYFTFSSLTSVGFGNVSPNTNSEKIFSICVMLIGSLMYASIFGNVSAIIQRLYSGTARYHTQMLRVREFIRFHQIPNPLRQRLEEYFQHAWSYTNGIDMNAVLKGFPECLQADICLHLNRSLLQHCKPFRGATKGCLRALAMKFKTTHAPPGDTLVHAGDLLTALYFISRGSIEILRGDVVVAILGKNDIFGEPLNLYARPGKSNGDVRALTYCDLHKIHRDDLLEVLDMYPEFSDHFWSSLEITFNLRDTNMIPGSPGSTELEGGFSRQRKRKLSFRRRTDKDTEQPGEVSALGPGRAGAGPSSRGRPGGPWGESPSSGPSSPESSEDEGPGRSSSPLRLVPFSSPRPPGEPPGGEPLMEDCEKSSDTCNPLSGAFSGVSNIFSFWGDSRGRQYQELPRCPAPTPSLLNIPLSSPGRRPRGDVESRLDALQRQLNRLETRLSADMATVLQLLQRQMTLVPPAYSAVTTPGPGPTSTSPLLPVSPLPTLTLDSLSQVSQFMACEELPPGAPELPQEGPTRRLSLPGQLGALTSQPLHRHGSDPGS
Retinoic acid receptor RXR-alpha (Homo sapiens), sequence (P19793 whole entry, looked up): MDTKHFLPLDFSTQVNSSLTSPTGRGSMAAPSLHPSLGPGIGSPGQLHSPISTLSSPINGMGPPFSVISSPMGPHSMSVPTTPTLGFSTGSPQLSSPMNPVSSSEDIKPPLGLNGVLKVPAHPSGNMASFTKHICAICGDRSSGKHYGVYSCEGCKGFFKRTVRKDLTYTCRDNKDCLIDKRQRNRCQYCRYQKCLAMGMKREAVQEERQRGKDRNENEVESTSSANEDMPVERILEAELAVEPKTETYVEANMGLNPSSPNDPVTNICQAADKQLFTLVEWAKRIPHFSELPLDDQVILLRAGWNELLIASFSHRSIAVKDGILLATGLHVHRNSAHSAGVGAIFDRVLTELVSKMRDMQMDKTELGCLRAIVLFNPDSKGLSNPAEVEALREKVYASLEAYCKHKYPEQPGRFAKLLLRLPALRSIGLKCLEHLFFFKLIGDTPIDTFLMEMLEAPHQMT

As for `CCCCC(CC)COC(=O)c1ccccc1O` (stereo unspecified), the outcome in [1], in [2], in assay [4] and in assay [5] was inactive. For the same molecule, the max response was -12.2% in assay [3] and -3.04% in [6]. Also, the activity change % (negative = inhibition) in assay [7] is 12.6% (inactive). In addition, the Potency entry in assay [8], in assay [9] and in assay [10] was “inactive” each time.

As to `[Cl][In]([Cl])[Cl]`, the molecule was classed as inactive in assay [1], in [2] and in assay [4]. Also, the max response in [3] is -5.94%; in assay [6], -2.25%. In addition, the activity change % (negative = inhibition) in [7] was 2% (inactive). Moreover, the Potency result in assay [8], in assay [10], in [11] and in assay [12] was “inactive” each time.

In the case of `NC(=O)NC(=O)Cc1ccccc1`, the Potency result in assay [8], in assay [9] and in [10] was “inactive” in each case.

On to `C=CCn1c(=O)n([C@@H]2O[C@H](CO)[C@@H](O)[C@H]2O)c2nc(N)[nH]c(=O)c21`, for which, in assay [8], the Potency entry is “inactive”.

Take `CCOC(CN1CCN(CC(C)C(=O)c2ccccc2)CC1)c1ccccc1` (stereo unspecified): in [8], the Potency was 12.6 µM (active). In [9], the Potency result is “inactive”.

Consider `O=Cc1ccccc1C=O`, for which the Potency entry in assay [8] and in assay [9] was “inactive” throughout.

Take `C[C@@H]1CC[C@@]2(OC1)O[C@H]1C[C@H]3[C@@H]4CC[C@H]5C[C@@H](O)CC[C@]5(C)[C@H]4CC(=O)[C@]3(C)[C@H]1[C@@H]2C`: the Potency entry in assay [8] was “inactive”.

As to `CO/N=C(\C(=O)N[C@@H]1C(=O)N2C(C(=O)O)=C(CSc3nc(=O)c(O)nn3C)CS[C@H]12)c1csc(N)n1`, in assay [8], the Potency result is “inactive”.

For the molecule `N[C@@H](CSSC[C@H](N)C(=O)O)C(=O)O`, the Potency entry in assay [8] was “inactive”.

As for `Cc1ccc2nc(N)[nH]c(=O)c2c1Sc1ccncc1`, the Potency entry in assay [8], in [9] and in assay [10] was “inactive” throughout.

Turning to `[O-][n+]1cccc(CO)c1`, the Potency result in assay [8] and in assay [9] was “inactive” in each case.

Consider `O=c1[nH]cnc2c1ncn2[C@@H]1O[C@H](CO)[C@@H](O)[C@H]1O`, for which the Potency entry in [8] was “inactive”.

In the case of `Cc1c(Cl)cccc1Nc1ccccc1C(=O)O`, the Potency result in [8] and in assay [10] was “inactive” throughout. In assay [9], the Potency was 32.2 µM (active).

`CCN(CC)C(=O)Nc1ccc(OCC(O)CNC(C)(C)C)c(C(C)=O)c1` (stereo unspecified): the Potency entry in assay [8] is “inactive”.

For the molecule `CCC(=O)c1ccc(O)cc1`, the Potency result in assay [8], in assay [9] and in assay [10] was “inactive” throughout.

With `CS(=O)(=O)c1ccc([C@@H](O)[C@@H](CF)NC(=O)C(Cl)Cl)cc1`, in assay [8], the Potency result was “inactive”.

Take `Cc1ncc([N+](=O)[O-])n1CC(O)CCl` (stereo unspecified): the Potency result in assay [8] is “inactive”.

Consider `OCC(CO)N[C@H]1C[C@](O)(CO)[C@@H](O)[C@H](O)[C@H]1O`, for which the Potency result in assay [8] is “inactive”.

On to `C/C(=C(\CCOP(=O)(O)O)SC(=O)c1ccccc1)N(C=O)Cc1cnc(C)nc1N`, for which, in assay [8], the Potency result is “inactive”.

For the molecule `CC1=C(C/C=C(\C)CCC[C@H](C)CCC[C@H](C)CCCC(C)C)C(=O)c2ccccc2C1=O`, the Potency result in [8] is “inactive”.

With `C[C@@H](O)[C@H](N)C(=O)O`, the Potency result in assay [8] was “inactive”.

Take `O=C1Nc2ccc(Cl)cc2[C@@](C#CC2CC2)(C(F)(F)F)O1`: the Potency entry in [8] was “inactive”.

As for `CC[N+](CC)(CC)CCOc1ccc(/C=C/c2ccccc2)cc1`, the Potency in assay [8] was 14.1 µM (active). For the same molecule, in assay [9], the Potency result is “inactive”.

Regarding `N[C@H](C(=O)O)c1ccc(O)cc1`, the Potency result in assay [8] was “inactive”.

Consider `OC[C@H]1O[C@@H](O[C@@H]2[C@@H](CO)O[C@](O)(CO)[C@H]2O)[C@H](O)[C@@H](O)[C@H]1O`, for which the Potency entry in [8] is “inactive”.

`c1ccc2c(CC3=NCCN3)cccc2c1`: the Potency result in assay [8] and in assay [9] was “inactive” in each case.

Regarding `CC1CC(OC(=O)C(O)c2ccccc2)CC(C)(C)N1C` (stereo unspecified), the Potency result in assay [8] is “inactive”.

Take `N[C@H]1C(O)O[C@H](CO)[C@@H](O)[C@@H]1O` (stereo partly specified): the Potency result in assay [8] was “inactive”.

As for `CN1CCC[C@@H]1Cc1c[nH]c2ccc(CCS(=O)(=O)c3ccccc3)cc12`, the Potency in assay [8] was 12.6 µM (active). Moreover, the Potency result in assay [9] was “inactive”.

For the molecule `CC1(C)Oc2ccc(C#N)cc2[C@@H](N2CCCC2=O)[C@@H]1O`, in assay [8], the Potency result was “inactive”.

For `C[C@]12CC[C@@H]3c4ccc(O)cc4CC[C@H]3[C@@H]1CC[C@@H]2OC(=O)CCC1CCCC1`, the Potency result in [8] was “inactive”.

As for `COc1ccc2cc1Oc1cc3c(cc1OC)CC[N+](C)(C)[C@H]3Cc1ccc(cc1)Oc1c(OC)c(OC)cc3c1[C@@H](C2)[N+](C)(C)CC3`, in assay [8], the Potency result is “inactive”.

For the molecule `O=C(O)[C@H](O)c1ccccc1`, the Potency result in assay [8] was “inactive”.

For `C[C@H]1O[C@H](O[C@H]2[C@H](O)[C@@H](O)[C@@H](O[C@H]3[C@H](O)[C@@H](O)[C@H](O)O[C@@H]3CO)O[C@@H]2CO)[C@H](O)[C@@H](O)[C@@H]1N[C@H]1C=C(CO)[C@@H](O)[C@H](O)[C@H]1O`, in assay [8], the Potency entry was “inactive”.
